We go through 15 compounds from PubChem BioAssay (NCI).

Each structure is given as a SMILES string. The panel holds about 83,000 compounds, 20% with a hit somewhere; the sample as a whole holds those more often.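 How to read the values: 0–100, growth inhibition (40 = 60% inhibited); 0, no net growth; -100 to 0, cell death (-40 = 40% of starting cells died; -100 = all dead).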 Values without a mark were called inactive. The source made the active and inactive calls. The calls were made as follows: active = growth percent below 10; inactive = the rest.

For this assay, the system named is MDA-MB-468 breast. In words: NCI-60 one-dose screen, 48 h (100 = growth as untreated, 0 = no growth, -100 = all killed). The note with it: 10 µM unless noted.
Turning to `Cc1ccc(Nc2ncnc3c2c(C)nn3-c2ccc([N+](=O)[O-])cc2)cc1`, the growth is 84.2%. As to `COc1ccc(-c2cnoc2-c2ccc(OC)cc2O)cc1`, the growth was 1% (active). As for `C#C[C@@]1(O)[C@@H](CO)O[C@@H](n2cc(Br)c3c(Cl)ccnc32)[C@@H]1O`, the figure is 14%; as for `O=C(CS)OCC(COC(=O)CS)(COC(=O)CS)COC(=O)CS`, 78.8%; as for `N/C(=N\C(N)=N\c1nc2ccccc2s1)c1ccncc1`, 56.6%. On to `NC(=S)CN1CCOCC1`, for which the growth is 104%. As for `CC(C)=CCc1cc(O)cc2c1OC(C=C(C)C)C1=C2C(=O)C2=C(C1=O)S(=O)(=O)CCN2` (stereo not given), the figure is -31.2% (active); as for `CCn1cc(-c2cc(-c3ccc(Cl)cc3)nc(N)n2)c(-c2ccc(Br)cc2)n1`, 72.7%; as for `COc1cc(-c2nc3cc(Cl)c(Cl)cc3[nH]2)ccc1OCC(=O)N=Nc1c(O)[nH]c2ccc(Cl)cc12`, -56.3% (active). Turning to `CC[C@@]1(C(N)=O)CC2C=CC1C2` (stereo not given in full), the growth is 103%. The result for `OC(CSc1ccccc1)CN1CCN(c2ccc(Cl)cc2)CC1` (stereo not given) reads 86.7%; that for `Oc1ccc(CSc2nnc(-c3ccc(Oc4ccccc4)cc3)o2)c2cccnc12`, 30.7%. The result for `COc1ccc(C(=O)c2cc(C)c(OC)c(C)c2)cc1OC(=O)CCl` reads 37.7%; that for `CC(C)(C)OC(=O)N1C(=O)c2c(c3c4ccccc4[nH]c3c3ccc4ccccc4c23)C1=O`, 75.6%.

Take `Nc1nc(N)c2cc(Sc3ccc(Cl)cc3)ccc2n1`: the growth is 18.7%.
